Source: PubChem BioAssay (EPA / NIEHS)
Results filed as inconclusive are left out. Calls of active or inactive are those of the source. The calls were made as follows: active = hit-call score of the fitted dose curve at least 0.9, where 1 is the maximum; inconclusive = response in the unintended direction; inactive = score below 0.9.

What was measured:
[1] = biological target: human Caspase 4 (CASP4), CASP4 (gene 837) (UniProt P49662); assay: NVS_ENZ_hCASP4: NovaScreen (NVS) Enzymatic Assay for human Caspase 4 (CASP4) (AID 2283143)
human Caspase 4 (CASP4), CASP4 (gene 837), sequence (P49662 whole entry, looked up): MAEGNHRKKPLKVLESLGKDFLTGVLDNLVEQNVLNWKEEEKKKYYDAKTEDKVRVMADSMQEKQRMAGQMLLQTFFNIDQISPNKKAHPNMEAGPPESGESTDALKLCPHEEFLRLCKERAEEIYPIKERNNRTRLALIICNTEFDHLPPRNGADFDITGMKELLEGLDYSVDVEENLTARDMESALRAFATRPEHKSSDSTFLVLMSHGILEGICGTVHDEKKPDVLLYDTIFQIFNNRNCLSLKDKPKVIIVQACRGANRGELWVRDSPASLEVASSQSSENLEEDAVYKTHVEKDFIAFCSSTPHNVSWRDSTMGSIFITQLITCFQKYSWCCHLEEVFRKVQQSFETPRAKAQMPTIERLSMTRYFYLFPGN
Method in brief: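 The cell-free assay used E. coli-expressed enzyme with a fluorogenic substrate, read 2 h after dosing. Signal loss was scored versus DMSO. Screening was in duplicate at 25 uM, then singleton concentration-response up to 50 uM.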

[2] = biological target: human Colony Stimulating Factor 1 Receptor (CSF1R), CSF1R (gene 1436) (UniProt P07333); assay: NVS_ENZ_hCSF1R: NovaScreen (NVS) Enzymatic Assay for human Colony Stimulating Factor 1 Receptor (CSF1R) (AID 2283150)
human Colony Stimulating Factor 1 Receptor (CSF1R), CSF1R (gene 1436), sequence (P07333 whole entry, looked up): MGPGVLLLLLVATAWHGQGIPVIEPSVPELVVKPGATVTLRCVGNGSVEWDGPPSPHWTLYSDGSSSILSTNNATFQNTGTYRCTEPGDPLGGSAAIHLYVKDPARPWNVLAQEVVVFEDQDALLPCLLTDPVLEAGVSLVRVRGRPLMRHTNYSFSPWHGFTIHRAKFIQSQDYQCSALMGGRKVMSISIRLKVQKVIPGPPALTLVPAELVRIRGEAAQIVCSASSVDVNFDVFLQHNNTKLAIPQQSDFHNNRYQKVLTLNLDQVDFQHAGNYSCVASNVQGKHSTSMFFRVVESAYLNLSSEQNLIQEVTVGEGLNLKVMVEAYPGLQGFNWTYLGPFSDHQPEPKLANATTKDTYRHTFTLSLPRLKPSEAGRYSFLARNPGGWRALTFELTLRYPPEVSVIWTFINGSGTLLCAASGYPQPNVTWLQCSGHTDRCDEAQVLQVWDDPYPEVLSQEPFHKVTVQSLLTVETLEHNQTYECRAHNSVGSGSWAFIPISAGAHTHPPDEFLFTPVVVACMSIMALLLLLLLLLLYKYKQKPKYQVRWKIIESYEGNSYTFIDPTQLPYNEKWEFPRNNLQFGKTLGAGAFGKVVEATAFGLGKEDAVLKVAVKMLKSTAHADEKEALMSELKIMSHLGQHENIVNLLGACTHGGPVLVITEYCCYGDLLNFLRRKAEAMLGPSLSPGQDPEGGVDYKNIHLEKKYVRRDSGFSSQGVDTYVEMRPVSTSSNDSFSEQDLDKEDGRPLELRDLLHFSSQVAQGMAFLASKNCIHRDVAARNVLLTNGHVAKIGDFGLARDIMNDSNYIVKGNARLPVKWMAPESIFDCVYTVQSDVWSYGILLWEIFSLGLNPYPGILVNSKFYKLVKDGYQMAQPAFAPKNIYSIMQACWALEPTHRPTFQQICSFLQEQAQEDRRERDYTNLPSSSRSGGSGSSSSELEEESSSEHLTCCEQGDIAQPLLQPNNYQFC
Method in brief: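 Cell-free recombinant human CSF1R kinase with fluorescent substrate, product separated by electrophoretic mobility shift; read 1 h after dosing. Primary screen at 25 uM in duplicate, actives then in concentration-response up to 50 uM, relative to DMSO.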

[3] = biological target: human Elastase, ELANE (gene 1991) (UniProt P08246); assay: NVS_ENZ_hElastase: NovaScreen (NVS) Enzymatic Assay for human Elastase (AID 2283153)
human Elastase, ELANE (gene 1991), sequence (P08246 whole entry, looked up): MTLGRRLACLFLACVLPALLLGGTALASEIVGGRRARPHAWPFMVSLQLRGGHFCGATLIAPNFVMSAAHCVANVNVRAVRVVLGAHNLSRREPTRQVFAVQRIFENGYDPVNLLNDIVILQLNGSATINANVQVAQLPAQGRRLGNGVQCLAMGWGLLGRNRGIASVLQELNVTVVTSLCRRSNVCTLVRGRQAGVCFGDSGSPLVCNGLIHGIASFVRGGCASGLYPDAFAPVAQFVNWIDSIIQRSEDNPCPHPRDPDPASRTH
Method in brief: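 Cell-free elastase from human neutrophils, 1.5 h after dosing, activity read by absorbance. Primary screen in duplicate at 25 uM; hits (e.g., 30% inhibition) rerun in singleton concentration-response up to 50 uM, fitted versus DMSO.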

[4] = biological target: human Ephrin type-A Receptor 1 (EphA1), EPHA1 (gene 2041) (UniProt P21709); assay: NVS_ENZ_hEphA1: NovaScreen (NVS) Enzymatic Assay for human Ephrin type-A Receptor 1 (EphA1) (AID 2283158);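 also: activity is signal loss versus DMSO meaning EphA1 kinase inhibition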
human Ephrin type-A Receptor 1 (EphA1), EPHA1 (gene 2041), sequence (P21709 whole entry, looked up): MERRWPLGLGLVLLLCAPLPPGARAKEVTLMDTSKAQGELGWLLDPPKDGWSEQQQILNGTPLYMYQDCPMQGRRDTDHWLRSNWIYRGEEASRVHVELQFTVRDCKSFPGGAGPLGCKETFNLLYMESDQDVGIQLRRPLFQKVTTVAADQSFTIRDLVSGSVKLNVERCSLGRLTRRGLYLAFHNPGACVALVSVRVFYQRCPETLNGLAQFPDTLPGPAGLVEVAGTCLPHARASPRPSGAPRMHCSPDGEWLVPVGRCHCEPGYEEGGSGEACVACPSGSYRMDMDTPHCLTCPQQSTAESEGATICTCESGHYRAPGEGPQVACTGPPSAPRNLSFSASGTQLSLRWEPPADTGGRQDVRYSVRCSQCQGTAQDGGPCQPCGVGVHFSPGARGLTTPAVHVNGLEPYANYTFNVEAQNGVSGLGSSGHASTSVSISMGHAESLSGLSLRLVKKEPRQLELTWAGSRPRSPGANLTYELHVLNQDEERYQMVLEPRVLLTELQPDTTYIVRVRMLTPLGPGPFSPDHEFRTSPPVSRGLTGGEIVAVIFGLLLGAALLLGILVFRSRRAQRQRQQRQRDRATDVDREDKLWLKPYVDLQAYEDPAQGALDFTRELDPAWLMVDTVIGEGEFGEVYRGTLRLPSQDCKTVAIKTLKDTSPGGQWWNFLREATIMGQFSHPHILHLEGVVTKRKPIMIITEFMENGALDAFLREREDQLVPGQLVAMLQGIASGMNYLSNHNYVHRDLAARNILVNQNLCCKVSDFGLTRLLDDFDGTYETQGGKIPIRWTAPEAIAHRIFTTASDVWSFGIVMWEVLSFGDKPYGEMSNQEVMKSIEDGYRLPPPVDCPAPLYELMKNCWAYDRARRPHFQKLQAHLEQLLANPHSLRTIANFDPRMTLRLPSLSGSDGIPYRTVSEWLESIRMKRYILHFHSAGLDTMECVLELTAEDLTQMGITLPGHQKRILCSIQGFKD
Method in brief: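 Biochemical kinase assay run cell-free; 1 h incubation; readout is fluorescence with mobility-shift separation of product. Concentration-response up to 50 uM for actives from a 25 uM screen.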

[5] = biological target: human Janus Kinase 2 (Jak2), JAK2 (gene 3717) (UniProt O60674); assay: NVS_ENZ_hJak2: NovaScreen (NVS) Enzymatic Assay for human Janus Kinase 2 (Jak2) (AID 2283169)
Method in brief: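 Cell-free recombinant human JAK2 enzyme activity assay, fluorescence/electrophoretic mobility shift read 1 h after dosing. Screened in duplicate at 25 uM, then concentration-response up to 50 uM; activity as signal loss relative to DMSO.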

[6] = biological target: human LYN Proto-Oncogene, Src family Tyrosine Kinase (LynA), LYN (gene 4067) (UniProt P07948); assay: NVS_ENZ_hLynA: NovaScreen (NVS) Enzymatic Assay for human LYN Proto-Oncogene, Src family Tyrosine Kinase (LynA) (AID 2283173)
human LYN Proto-Oncogene, Src family Tyrosine Kinase (LynA), LYN (gene 4067), sequence (P07948 whole entry, looked up): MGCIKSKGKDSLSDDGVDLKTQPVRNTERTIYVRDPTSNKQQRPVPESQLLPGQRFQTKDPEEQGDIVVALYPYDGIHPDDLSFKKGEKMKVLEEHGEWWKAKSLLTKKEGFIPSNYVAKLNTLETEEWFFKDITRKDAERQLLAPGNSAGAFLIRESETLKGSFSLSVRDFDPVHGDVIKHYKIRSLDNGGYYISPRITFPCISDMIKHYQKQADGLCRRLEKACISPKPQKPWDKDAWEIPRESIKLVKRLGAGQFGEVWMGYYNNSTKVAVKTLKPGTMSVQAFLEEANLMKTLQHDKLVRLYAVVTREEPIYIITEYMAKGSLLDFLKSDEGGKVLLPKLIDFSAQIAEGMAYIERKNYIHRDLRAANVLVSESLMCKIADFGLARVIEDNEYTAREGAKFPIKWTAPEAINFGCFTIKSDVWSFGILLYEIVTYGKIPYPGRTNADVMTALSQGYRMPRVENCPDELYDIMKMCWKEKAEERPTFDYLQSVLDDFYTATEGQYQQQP
Method in brief: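 Recombinant kinase with fluorescent substrate; product separated from substrate by electrophoretic mobility shift and read 1 h after dosing. Duplicate screen at 25 uM, then concentration-response up to 50 uM; activity scored as signal loss against DMSO.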

[7] = biological target: human AKT serine/threonine Kinase 2 (AKT2), AKT2 (gene 208) (UniProt P31751); assay: NVS_ENZ_hAKT2: NovaScreen (NVS) Enzymatic Assay for human AKT serine/threonine Kinase 2 (AKT2) (AID 2283141)
Method in brief: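 Cell-free fluorescence/electrophoretic mobility shift readout of recombinant human AKT2 activity, 1 h after chemical dosing. Duplicate primary screen at 25 uM, then singleton concentration-response up to 50 uM; loss of signal versus DMSO baseline.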

[8] = biological target: human AKT serine/threonine Kinase 1 (AKT1), AKT1 (gene 207) (UniProt P31749); assay: NVS_ENZ_hAKT1: NovaScreen (NVS) Enzymatic Assay for human AKT serine/threonine Kinase 1 (AKT1) (AID 2283138)
Method in brief: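 Signal loss relative to DMSO, measured by fluorescence after electrophoretic separation of substrate and product, indicates inhibition of recombinant enzyme. Readings at 1 h; screening at 25 uM, follow-up curves up to 50 uM.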

[9] = biological target: human Caspase 5 (CASP5), CASP5 (gene 838) (UniProt P51878); assay: NVS_ENZ_hCASP5: NovaScreen (NVS) Enzymatic Assay for human Caspase 5 (CASP5) (AID 2283137)
human Caspase 5 (CASP5), CASP5 (gene 838), sequence (P51878 whole entry, looked up): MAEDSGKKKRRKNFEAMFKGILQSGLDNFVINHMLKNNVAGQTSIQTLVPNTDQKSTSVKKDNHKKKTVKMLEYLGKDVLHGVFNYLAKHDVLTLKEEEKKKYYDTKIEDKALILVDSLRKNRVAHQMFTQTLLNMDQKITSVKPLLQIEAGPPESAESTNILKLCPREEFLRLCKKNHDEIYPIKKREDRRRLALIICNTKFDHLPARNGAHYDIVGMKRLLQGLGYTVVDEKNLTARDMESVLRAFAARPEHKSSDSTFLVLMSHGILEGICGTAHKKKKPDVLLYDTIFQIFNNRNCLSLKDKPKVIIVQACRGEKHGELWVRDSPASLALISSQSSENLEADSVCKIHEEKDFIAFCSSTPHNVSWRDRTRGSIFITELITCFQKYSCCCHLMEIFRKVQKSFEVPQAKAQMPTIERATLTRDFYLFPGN
Method in brief: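 Cell-free protease assay with bacterially expressed CASP5 and a fluorescent substrate, measured at 2 h. Values fitted relative to DMSO as baseline, from concentration-response series topping at 50 uM.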

[10] = biological target: human Beta-secretase (BACE), BACE1 (gene 23621) (UniProt P56817); assay: NVS_ENZ_hBACE: NovaScreen (NVS) Enzymatic Assay for human Beta-secretase (BACE) (AID 2283140);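 also: hits are inhibitors that reduce fluorescent substrate signal versus DMSO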
human Beta-secretase (BACE), BACE1 (gene 23621), sequence (P56817 whole entry, looked up): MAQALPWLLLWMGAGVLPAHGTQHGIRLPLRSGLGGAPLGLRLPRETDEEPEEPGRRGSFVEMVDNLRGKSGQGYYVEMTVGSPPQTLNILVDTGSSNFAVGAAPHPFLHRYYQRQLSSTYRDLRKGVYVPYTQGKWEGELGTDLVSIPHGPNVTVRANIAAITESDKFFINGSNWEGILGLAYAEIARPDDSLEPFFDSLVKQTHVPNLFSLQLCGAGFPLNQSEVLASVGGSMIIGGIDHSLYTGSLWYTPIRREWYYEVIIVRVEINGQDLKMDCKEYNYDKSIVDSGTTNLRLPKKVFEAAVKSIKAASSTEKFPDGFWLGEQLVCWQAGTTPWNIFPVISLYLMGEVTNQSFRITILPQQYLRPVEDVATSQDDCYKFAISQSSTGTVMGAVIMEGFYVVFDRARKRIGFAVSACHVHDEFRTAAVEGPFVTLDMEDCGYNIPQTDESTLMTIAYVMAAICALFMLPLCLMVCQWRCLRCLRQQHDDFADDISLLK
Method in brief: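 Recombinant BACE1 (SF9 extract) incubated with compound and fluorescent substrate, 1 h. Plates carried positive and DMSO negative controls. Initial single dose 25 uM, duplicate; confirmation by concentration series.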

[11] = biological target: human Dual Specificity Protein Phosphatase 3 (DUSP3), DUSP3 (gene 1845) (UniProt P51452); assay: NVS_ENZ_hDUSP3: NovaScreen (NVS) Enzymatic Assay for human Dual Specificity Protein Phosphatase 3 (DUSP3) (AID 2283152);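 also: phosphatase activity of recombinant human DUSP3 on a fluorogenic substrate without cells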
human Dual Specificity Protein Phosphatase 3 (DUSP3), DUSP3 (gene 1845), sequence (P51452 whole entry, looked up): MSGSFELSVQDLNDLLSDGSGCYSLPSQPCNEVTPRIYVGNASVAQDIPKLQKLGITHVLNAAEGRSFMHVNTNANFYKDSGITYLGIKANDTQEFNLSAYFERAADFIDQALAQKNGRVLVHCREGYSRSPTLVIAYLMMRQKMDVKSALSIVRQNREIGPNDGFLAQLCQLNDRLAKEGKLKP
Method in brief: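 Cell-free assay with recombinant human DUSP3 and fluorogenic substrate, read by fluorescence intensity. Primary screen ran duplicate at 25 uM; actives followed up in concentration series; loss of signal versus DMSO scored.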

[12] = biological target: human Acid Phosphatase 1 (ACP1), ACP1 (gene 52) (UniProt P24666); assay: NVS_ENZ_hACP1: NovaScreen (NVS) Enzymatic Assay for human Acid Phosphatase 1 (ACP1) (AID 2283136)
human Acid Phosphatase 1 (ACP1), ACP1 (gene 52), sequence (P24666 whole entry, looked up): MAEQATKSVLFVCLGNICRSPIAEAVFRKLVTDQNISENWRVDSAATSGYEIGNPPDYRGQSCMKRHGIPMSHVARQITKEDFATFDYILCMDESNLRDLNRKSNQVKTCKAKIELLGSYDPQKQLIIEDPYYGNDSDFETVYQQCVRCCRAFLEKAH
Method in brief: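 Recombinant enzyme expressed in Sf9 cells, tested cell-free; activity read by fluorescence with electrophoretic mobility shift separation of substrate and product, 1.5 h after dosing. Primary screen in duplicate at 25 uM, actives then run in concentration series; loss of signal versus DMSO.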

[13] = biological target: human Caspase 8 (CASP8), CASP8 (gene 841) (UniProt Q14790); assay: NVS_ENZ_hCASP8: NovaScreen (NVS) Enzymatic Assay for human Caspase 8 (CASP8) (AID 2283146)
Method in brief: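 E. coli-expressed enzyme was used in a cell-free fluorogenic substrate assay read 1 h after dosing. Loss of signal was scored relative to DMSO, and the primary screen was run in duplicate at 25 uM.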

[14] = biological target: Mitogen-activated protein kinase 3 (Homo sapiens) (UniProt P27361); assay: NVS_ENZ_hMAPK3: NovaScreen (NVS) Enzymatic Assay for human Mitogen-Activated Protein Kinase 3 (MAPK 3) (AID 2283177)
Method in brief: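 Cell-free enzymatic assay with recombinant protein and specific substrate; fluorescence and electrophoretic mobility shift read-out 1 h after dosing. Primary screen duplicate at 25 uM; actives then run in concentration-response up to 50 uM, loss of signal versus DMSO.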

[15] = biological target: human Esterase Plasma (ES), BCHE (gene 590) (UniProt P06276); assay: NVS_ENZ_hES: NovaScreen (NVS) Enzymatic Assay for human Esterase Plasma (ES) (AID 2283157)
human Esterase Plasma (ES), BCHE (gene 590), sequence (P06276 whole entry, looked up): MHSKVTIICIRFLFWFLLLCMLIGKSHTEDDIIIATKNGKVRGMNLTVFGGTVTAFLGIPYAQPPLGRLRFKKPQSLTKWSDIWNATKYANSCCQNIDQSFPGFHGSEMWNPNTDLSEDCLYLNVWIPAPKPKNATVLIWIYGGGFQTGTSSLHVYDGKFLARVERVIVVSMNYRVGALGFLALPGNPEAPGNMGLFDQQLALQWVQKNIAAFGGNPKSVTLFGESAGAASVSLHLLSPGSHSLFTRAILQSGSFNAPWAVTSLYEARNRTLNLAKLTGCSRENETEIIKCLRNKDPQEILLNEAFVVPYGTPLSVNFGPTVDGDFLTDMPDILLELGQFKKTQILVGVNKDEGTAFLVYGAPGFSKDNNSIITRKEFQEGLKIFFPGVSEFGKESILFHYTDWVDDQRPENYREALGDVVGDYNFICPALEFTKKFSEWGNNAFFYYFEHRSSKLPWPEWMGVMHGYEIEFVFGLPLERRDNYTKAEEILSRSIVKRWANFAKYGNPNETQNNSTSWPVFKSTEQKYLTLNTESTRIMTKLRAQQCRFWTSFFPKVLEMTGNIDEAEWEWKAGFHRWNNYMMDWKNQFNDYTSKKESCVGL
Method in brief: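 Chemicals were added to plasma-extracted human enzyme in a cell-free format, and activity was read colorimetrically after 0.25 hour. Activity loss was referenced to DMSO; concentration-response top dose was 50 uM.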

[16] = biological target: human Insulin Receptor (InsR), INSR (gene 3643) (UniProt P06213); assay: NVS_ENZ_hInsR: NovaScreen (NVS) Enzymatic Assay for human Insulin Receptor (InsR) (AID 2283168)
Method in brief: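 Fluorescent substrate phosphorylation by recombinant kinase, product resolved by electrophoretic mobility shift, read 1 h after dosing. Screened in duplicate at 25 uM; hits (e.g., 30% inhibition) run in concentration-response to 50 uM; DMSO as baseline.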

[17] = biological target: Histone deacetylase 3 (Homo sapiens) (UniProt O15379); assay: NVS_ENZ_hHDAC3: NovaScreen (NVS) Enzymatic Assay for human Histone Deacetylase 3 (HDAC3) (AID 2283163)
Method in brief: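 Recombinant human HDAC3 with fluorescent substrate, 1 h after dosing; product separated from substrate by electrophoretic mobility shift and read by fluorescence. Primary screen at 25 uM in duplicate; actives (e.g. ≥30% inhibition) retested in concentration-response up to 50 uM.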

[18] = biological target: human c-Jun N-terminal Kinases (JNK2), MAPK9 (gene 5601) (UniProt P45984); assay: NVS_ENZ_hJNK2: NovaScreen (NVS) Enzymatic Assay for human c-Jun N-terminal Kinases (JNK2) (AID 2283171)
Method in brief: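 Cell-free recombinant human JNK2 activity assay; fluorescent substrate and product separated by electrophoretic mobility shift, read 1 h after dosing. Primary duplicate screen at 25 uM; actives run in concentration-response up to 50 uM, relative to DMSO.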

## CNS(=O)(=O)c1cc(C(=O)N2CCC(CCN3C4CCC3CC(n3c(C)nc5ccccc53)C4)(c3cccc(F)c3)CC2)c(Cl)cc1F (stereo unspecified)
[1]
  outcome: inactive
[2]
  AC50: 39.1 µM (active)
[3]
  AC50: 8.03 µM (active)
[4]
  outcome: inactive
[5]
  AC50: 10.2 µM (active)
[6]
  outcome: inactive

## CN(C)c1ccc(N=NS(=O)(=O)O)cc1
[1]
  outcome: inactive
[2]
  outcome: inactive
[4]
  outcome: inactive

## CC(C)CCCCCCCOC(=O)CCCCC(=O)OCCCCCCCC(C)C
[7]
  outcome: inactive
[6]
  outcome: inactive

## NC(=O)NO
[8]
  AC50: 16.5 µM (active)
[6]
  outcome: inactive

## O=C(OC[C@H]1O[C@@H](OC(=O)c2cc(O)c(O)c(OC(=O)c3cc(O)c(O)c(O)c3)c2)[C@H](OC(=O)c2cc(O)c(O)c(OC(=O)c3cc(O)c(O)c(O)c3)c2)[C@@H](OC(=O)c2cc(O)c(O)c(OC(=O)c3cc(O)c(O)c(O)c3)c2)[C@@H]1OC(=O)c1cc(O)c(O)c(OC(=O)c2cc(O)c(O)c(O)c2)c1)c1cc(O)c(O)c(OC(=O)c2cc(O)c(O)c(O)c2)c1
[9]
  AC50: 0.136 µM (active)
[10]
  AC50: 3.11 µM (active)
[11]
  AC50: 3.95 µM (active)
[3]
  AC50: 0.0537 µM (active)

## CC(C)CC(C)(O)C#CC(C)(O)CC(C)C (stereo unspecified)
[8]
  outcome: inactive
[6]
  outcome: inactive

## CCOc1cccc(-n2cc(C(=O)N3CCN(c4cc(C(=O)O)c5ccccc5c4)CC3)nc2-c2ccc(C)cc2)c1
[9]
  AC50: 18.3 µM (active)
[10]
  AC50: 10.5 µM (active)
[1]
  outcome: inactive
[3]
  AC50: 6.63 µM (active)

## CC(C)c1cccc(C(C)C)c1N1C(=O)c2ccc(O)cc2C1=O
[12]
  outcome: inactive
[8]
  outcome: inactive
[13]
  outcome: inactive
[6]
  outcome: inactive
[14]
  outcome: inactive

## Oc1ccc2c(c1)-c1ccccc1C2
[9]
  AC50: 36.1 µM (active)
[3]
  AC50: 23 µM (active)
[15]
  outcome: inactive

## Nc1ccc(Nc2ccccc2)cc1
[9]
  outcome: inactive
[1]
  outcome: inactive
[11]
  AC50: 7.11 µM (active)
[15]
  AC50: 29.8 µM (active)

## CNCc1ccc(NC(=O)c2c[nH]c3c2C(=O)CCC3)cc1
[10]
  outcome: inactive

## CCOC(=O)COc1ccc2c(c1)CC(NCC(O)c1cccc(Cl)c1)CC2 (stereo unspecified)
[15]
  AC50: 10.9 µM (active)

## Cc1ccc(C)c(O)c1
[13]
  outcome: inactive

## CC[C@H]1OC(=O)[C@H](C)[C@@H](O[C@H]2C[C@@](C)(OC)[C@@H](O)[C@H](C)O2)[C@H](C)[C@@H](O[C@@H]2O[C@H](C)C[C@H](N(C)C)[C@H]2O)[C@](C)(O)C[C@@H](C)C(=O)[C@H](C)[C@@H](O)[C@]1(C)O
[16]
  outcome: inactive

## COCCOc1cc2cc(C(=O)NC3CCN(C(C)C)CC3)n(CC(=O)Nc3ccc(Cl)cn3)c2cn1
[2]
  outcome: inactive
[15]
  AC50: 23.3 µM (active)
[17]
  outcome: inactive

## Cc1[nH]cnc1C[C@H]1CCc2c(C)c3ccccc3n2C1=O
[15]
  AC50: 14.4 µM (active)

## O=C(O)c1cccc(N(Cc2cccnc2)c2ccc(OC(F)F)c(OC(F)F)c2)c1
[18]
  AC50: 4.96 µM (active)
[14]
  outcome: inactive

## COc1ccc(/C=C/S(=O)(=O)NC(=O)c2ccc(C)cc2Cl)cc1
[4]
  outcome: inactive
